# PINK1 modulator = changes PINK1 expression. PINK1 immunofluorescence, high-content cytometry, 24 h. Potency, µM (titrated, usually from 76.6 µM), actives largely listed as activators. 0.2% of 410,000 active; active = well fitted activation curve with a large enough effect; inconclusive = small, poorly fitted or top-dose-only effect; cell line not stated here; also: nearly all actives have a fitted effect of over 65% in size
#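 PINK1 protein level read as immunofluorescence by microplate cytometer in a fixed, stained stable cell line after 24 h exposure to five compound concentrations, with CCCP as control.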
# MCF10A rerep = induces DNA re-replication in MCF 10a normal breast cells. MCF 10A DNA re-replication, Hoechst nuclear intensity, 48 h. Potency, µM (highest dose often 46.1 µM), hits mostly activators. 2.9% of 350,000 active. AID 624296; also: nearly all actives have a fitted effect of over 50% in size
# KB-V1 MDR tox = KB-V1 MDR subline cytotoxicity. KB-V1 MDR cells viability, CellTiter-Glo, 72 h. Potency, µM (series often up to 46.1 µM), usual class: cytotoxic. 3.4% of 400,000 active. AID 1347076; also: nearly all actives have a fitted effect of over 60% in size
#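 Luminescent ATP read-out (CellTiter-Glo, 10 min) measures survival of drug-selected KB-V1 MDR cells after 72 h, 37 degrees C compound exposure. Medium: phenol-red-free DMEM, 10% FBS. Values from fitted concentration-response curves.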
# KB-3-1 tox = kills parental KB-3-1 adenocarcinoma cells | Potency, µM (doses to about 46.1 µM), usual class: cytotoxic | KB-3-1 viability, CellTiter-Glo ATP luminescence, 72 h | 1.4% of 400,000 active | AID 1347075; also: nearly all actives have a fitted effect of over 60% in size
#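 Cells are dispensed, compounds pinned in, plates held at 37 °C for 72 h, then CellTiter-Glo is added and luminescence read after 10 minutes. Cell line: parental KB-3-1 in phenol-red-free DMEM, 10% FBS.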
# SW480 rereplic = DNA re-replication induction in SW480 cells; SW480 DNA re-replication, Hoechst DNA content imaging, 48 h; 1.8% of 340,000 active; Potency, µM (highest dose often 46.1 µM), hits mostly activators; also: nearly all actives have a fitted effect of over 55% in size
#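 Hoechst fluorescence of nuclei (405 nm excitation, 500-530 nm emission) measured by plate-scanning imager after 48 hr compound exposure at 37 C; re-replication scored as increased number of nuclei with elevated intensity.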
# TSG101-PTAP inh = blocks PTAP/TSG101 interaction to inhibit HIV-1 budding; 340,000 tested, under 10 active; Fluorescence polarization, FITC-PTAP peptide / Tsg101 binding; Q99816; Potency, µM (highest dose often 115 µM), usual class: inhibitors; active = well fitted inhibition curve with a large enough effect in the main read-out, with a control signal flat, not every such curve was filed as active; inconclusive = small, poorly fitted or top-dose-only effect, or effect the other way, or a change in a side signal; inactive = no such curve, though single readings can be large or run the other way
# Target sequence (Q99816 whole entry, looked up): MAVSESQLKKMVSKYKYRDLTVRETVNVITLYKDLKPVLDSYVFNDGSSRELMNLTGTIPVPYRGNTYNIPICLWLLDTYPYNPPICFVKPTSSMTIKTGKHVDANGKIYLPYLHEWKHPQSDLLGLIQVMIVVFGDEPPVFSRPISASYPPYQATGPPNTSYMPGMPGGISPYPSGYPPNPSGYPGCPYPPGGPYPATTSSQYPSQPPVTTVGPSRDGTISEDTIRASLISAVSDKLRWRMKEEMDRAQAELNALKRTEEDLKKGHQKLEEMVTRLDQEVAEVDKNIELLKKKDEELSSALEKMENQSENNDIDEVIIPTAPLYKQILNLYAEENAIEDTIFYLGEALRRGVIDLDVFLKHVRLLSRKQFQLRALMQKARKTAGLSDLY
#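 Compounds were pin-transferred onto Tsg101 binding domain (10 uM final) in HEPES pH 7.5 buffer, then FITC-PTAP peptide was added at 50 nM final. After 20 min at RT, polarization reported peptide displacement across a qHTS concentration series.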
# Hits are given with their value; i = inactive; ? = inconclusive; nt = no result shown; ! = repeats disagree. Sampled rows, rich in hits. Any-hit rate of the full collection: about 6.8%. Unless noted, calls follow the shape of the dose curve; as a rule, active = well fitted curve in the direction sought with a large enough effect; inconclusive = small, poorly fitted or top-dose-only effect, or another doubt; inactive = no such curve, though single readings can be large; an effect the other way counts as inactive or inconclusive.
SMILES,PINK1 modulator,MCF10A rerep,KB-V1 MDR tox,KB-3-1 tox,SW480 rereplic,TSG101-PTAP inh
Cc1ccc(C(=O)CSc2nc(-c3ccccc3)ccc2C#N)cc1,i,3.66µM,i,i,?,i
CCOC(=O)c1c(C)[nH]c(C)c1S(=O)(=O)NCC(=O)NCc1ccccc1C,i,nt,i,i,nt,nt
O=C(CSc1ccc(-c2ccco2)nn1)c1ccc(F)cc1,i,i,25.9µM,i,i,i
CC1(C)CCC(=O)N2CC[C@H]3C[C@H](OC(=O)Nc4ccc5c(c4)OCO5)C[C@@H]1[C@H]32,i,i,i,i,i,i
O=C(CN1C(=O)COc2ccc(S(=O)(=O)Nc3ccccc3)cc21)NCc1ccccc1Cl,i,nt,i,i,nt,nt
C=CCn1c(C)cc(C(=O)Cn2ncc(Cl)c(Cl)c2=O)c1C,i,5.8µM,?,?,2.91µM,i
Cc1nc(NCC2CCCO2)nc2c1C(=O)CC(C)(C)C2 (stereo not drawn),i,?,20.6µM,i,i,i
CCc1nn(CC(=O)N2CCN(c3cccc(Cl)c3)CC2)c(=O)c2cc3sccc3n12,i,nt,nt,nt,nt,nt
Nc1cc2c(cc1C(=O)c1cccc(Br)c1)OCCO2,i,20.6µM,i,?,?,i
CCOC(=O)C1(Cc2ccc(OC)cc2)CCN(C(=O)c2ccoc2C)CC1,i,?,i,i,i,i
COc1ccc(CCNC(=O)C(CC(C)C)N2Cc3ccccc3C2=O)c(OC)c1OC (stereo not drawn),i,nt,i,i,nt,nt
Cc1ccc(S(=O)(=O)c2cn(C)c3cc(N4CCCC(C)C4)c(F)cc3c2=O)c(C)c1 (stereo not drawn),i,nt,i,i,nt,nt
Cc1cc(NC(=O)CSc2nc3c(c(=O)n2-c2ccc(Br)cc2)SCC3)no1,nt,8.2µM,?,i,?,i
COc1ccccc1S(=O)(=O)Cc1ccc(C(=O)N2CCN(c3ccccc3)CC2)o1,i,i,?,?,i,i
Cn1c(N/N=C/c2cc3ccccc3nc2Cl)nc2ccccc21,35µM,?,?,?,?,?
COc1ccc(OC)c(-c2cc(-c3cccnc3)nc(N)c2C#N)c1,i,11.6µM,2.59µM,2.06µM,6.51µM,i
CCc1nc2nc(C)cc(Nc3ccc(Br)cc3F)n2n1,i,nt,i,i,nt,nt
O=C(Nc1ccncc1)c1cc(-c2cccc(Br)c2)nc2ccccc12,i,16.4µM,?,20.6µM,i,i
O=C(CN(Cc1ccc(Cl)c(Cl)c1)S(=O)(=O)c1ccccc1)N/N=C\c1ccc2c(c1)OCO2,i,i,21µM,?,?,i
CCn1c(=N)c(C(=O)NC)cc2c(=O)n3cccc(C)c3nc21,i,?,i,i,13µM,i
O=C(CCCN1C(=O)/C(=C\c2ccccc2)SC1=S)Nc1ccc(C(=O)O)cc1,i,i,?,i,i,i
COC(=O)c1sc2ccccc2c1-n1cccc1C(=O)C(=O)Nc1ccc(C)cc1,i,i,9.2µM,?,i,i
COc1ccc(-c2c[n+]3c(n2-c2ccccc2)SCC3)cc1,i,i,i,4.1µM,i,i
Cc1cccc(C)c1NC(=S)N=Nc1c(O)n(C)c2ccc(S(=O)(=O)N3CCOCC3)cc12,i,?,3.7µM,?,i,i
O=C(NCc1ccc(F)cc1)c1noc2c1CCCCC2,i,i,16µM,i,i,i
SMILES,PINK1 modulator,MCF10A rerep,KB-V1 MDR tox,KB-3-1 tox,SW480 rereplic,TSG101-PTAP inh
CCOc1cccc(C2c3[nH]c4ccccc4c3CCN2C(=O)Cc2cccc(OCC)c2OCC)c1 (stereo not drawn),i,nt,i,i,nt,nt
CCN1CCN(Cc2ccc(NC(=O)c3ccc(C)c(NC(=O)c4cncc(-c5cccs5)c4)c3)cc2C(F)(F)F)CC1,i,5.2µM,?,?,?,i
Cn1c(=O)c2c(nc(SCC(=O)N3CCc4ccccc4C3)n2C)n(C)c1=O,i,i,i,i,i,i
COC(=O)c1cc(CSc2nc3ccccc3[nH]2)oc1C,i,i,2.9µM,21µM,i,i
Cc1cc(S(=O)(=O)Nc2ccc(N(C)C)cc2)c(C)s1,i,i,16.4µM,i,i,i
CN(CCC#N)c1ccc(C=C(C#N)c2ccc(Br)cc2)cc1,i,nt,16µM,i,nt,nt
COCC(=O)Nc1cc(Sc2ccccc2)ccc1N=C(NC(=O)OC)NC(=O)OC,nt,7.5µM,nt,nt,16.8µM,nt
CN(CCC#N)c1ccc(/C=C(\C#N)c2ccccn2)cc1,i,?,5.2µM,?,i,i
CCOc1ccc(-c2nc3scc(-c4cccs4)c3c(=O)[nH]2)cc1,i,1.46µM,i,i,i,i
CC(=O)N(C1=C(N2CCOCC2)C(=O)c2ccccc2C1=O)c1ccc(C(=O)O)cc1,i,?,i,i,4.1µM,i
N#CCCN(C(=O)COC(=O)c1cccc(S(=O)(=O)N2CCCCCC2)c1)c1ccc(F)cc1,i,i,13µM,i,i,i
COc1cccc(CN2CCOc3ccc(C(O)c4cccnc4)cc3C2)c1 (stereo not drawn),i,nt,nt,nt,nt,nt
O=C1COc2ccc(S(=O)(=O)N3CCN(c4cccc(C(F)(F)F)c4)CC3)cc2N1,i,i,i,i,?,i
CCNC(=O)CCC(N)C(=O)O (stereo not drawn),i,nt,nt,nt,nt,nt
COc1cc(-c2cc(C)c3cccc(OC)c3n2)cc2c1OCCN(C(=O)CC1NC(=O)c3ccccc31)C2 (stereo not drawn),i,nt,nt,nt,nt,nt
CN1CCc2c(n(CC(O)CNCc3ccccc3)c3ccccc23)C1=O (stereo not drawn),i,i,i,i,i,i
CCc1ccc(NC(=O)c2ccc(OC)c([N+](=O)[O-])c2)cc1,i,i,15µM,i,i,i
OC(CN1CCCCC1)Cn1c2ccc(Cl)cc2c2cc(Cl)ccc21 (stereo not drawn),i,?,?,?,?,i
CCOc1ccc(Br)cc1CC(=O)O,i,i,i,i,i,i
Cc1cc(SCC(=O)NN)c2cc(Br)ccc2n1,i,9.2µM,i,i,?,i
CCSc1nc2ccc(C)cc2cc1C#N,i,i,i,i,i,i
CCN(CC(=O)Nc1cc(Cl)ccc1C)C(=O)C1CC(=O)N(Cc2ccccc2)C1 (stereo not drawn),i,?,i,i,0.16µM,i
CC(C)NC(=O)CSc1nc2ccccc2c(=O)n1Cc1ccc(C(=O)NC(C)C)cc1,i,nt,?,i,nt,nt
COc1ccccc1N1CCN(S(=O)(=O)c2c(C)sc3ncn(CC(=O)Nc4ccc(C(C)C)cc4)c(=O)c23)CC1,i,nt,?,i,nt,nt
COc1cc(C(=O)NCc2ccccc2)ccc1OC(F)F,i,i,i,i,i,i
Cc1ccn2c(c1)nc(=O)c1cc(S(=O)(=O)N3CCCCC3)c(Cl)cc12,i,nt,i,i,nt,nt

# Screening results as filed in PubChem BioAssay.
